Measured values published in PubChem BioAssay (EPA / NIEHS).
Results filed as inconclusive are left out. Active and inactive are the calls of the source. Rule for the calls, unless noted: active = hit-call score of the fitted dose curve at least 0.9, where 1 is the maximum; inconclusive = response in the unintended direction; inactive = score below 0.9.

Assays:
[1] = ATG_TAL_CIS: Attagene CIS-FACTORIAL HepG2 Assay for human TAL Basal Promoter (AID 2282966; active = hit-call score of the fitted dose curve at least 0.9, where 1 is the maximum; inactive = score below 0.9;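 note: background control endpoint measuring basal TAL promoter reporter mRNA not a specific factor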); conditions: HepG2 Attagene cis-factorial TAL promoter reporter; actives raise or lower the signal
Procedure, shortened: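 Background-control endpoint: basal TAL promoter reporter transcripts in transiently transfected HepG2, measured 24 h after dosing. Read-out by RT-PCR with fluorescent primer extension and capillary electrophoresis; gain or loss of signal fitted relative to DMSO.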

[2] = ATG_TGFb_CIS: Attagene CIS-FACTORIAL HepG2 Assay for human Transforming Growth Factor (TGF) (AID 2282967; active = hit-call score of the fitted dose curve at least 0.9, where 1 is the maximum; inactive = score below 0.9); conditions: HepG2 Attagene CIS TGFb reporter, mRNA transcription; actives raise or lower the signal
Procedure, shortened: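 Multiplexed cis-reporter HepG2 system, 24 h treatment; mRNA induction read by fluorescence after RT-PCR and CE; DMSO negative control, bidirectional curve fitting.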

[3] = ATG_VDRE_CIS: Attagene CIS-FACTORIAL HepG2 Assay for human Vitamin D Receptor Element (VDRE) (AID 2282968; active = hit-call score of the fitted dose curve at least 0.9, where 1 is the maximum; inactive = score below 0.9); conditions: HepG2 VDRE cis-reporter transcription, actives raise or lower the signal
Procedure, shortened: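 Transfected HepG2 reporter cells, chemical treatment 24 h. RNA isolated, cDNA amplified with reporter-specific primers, products analysed by capillary electrophoresis. Endpoint fitted in both directions versus DMSO.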

[4] = biological target: X-box-binding protein 1 (Homo sapiens) (UniProt P17861); test: ATG_Xbp1_CIS: Attagene CIS-FACTORIAL HepG2 Assay for human X-box Binding Protein 1 (XBP1) (AID 2282972; active = hit-call score of the fitted dose curve at least 0.9, where 1 is the maximum; inactive = score below 0.9); conditions: HepG2 XBP1 cis-element reporter, Attagene multiplex; actives raise or lower the signal
Chain of X-box-binding protein 1 (Homo sapiens) (P17861 whole entry, looked up, the tested form may be a part): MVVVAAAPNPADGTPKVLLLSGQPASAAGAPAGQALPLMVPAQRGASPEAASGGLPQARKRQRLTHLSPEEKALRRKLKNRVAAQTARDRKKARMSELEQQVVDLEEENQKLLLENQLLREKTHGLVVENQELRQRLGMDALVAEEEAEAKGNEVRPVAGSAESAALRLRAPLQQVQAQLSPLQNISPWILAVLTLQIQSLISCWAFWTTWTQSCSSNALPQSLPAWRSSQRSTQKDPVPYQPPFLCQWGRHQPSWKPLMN
Procedure, shortened: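 Read-out: fluorescent reporter mRNA fragments resolved by capillary electrophoresis after RT-PCR. Human HepG2 liver cells carried transfected cis-promoter reporter units and were exposed to chemicals for 24 hours. Gain or loss of signal fitted relative to DMSO baseline.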

[5] = ATG_M_19_TRANS: Attagene TRANS-FACTORIAL HepG2 Assay for M19 Transcription Factor (Internal Marker) (AID 2282974); conditions: HepG2 Attagene TRANS-FACTORIAL M19 internal marker reporter
Procedure, shortened: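 Measured here: internal-marker reporter transcript from HepG2 cells transfected with MRTUs, harvested at 24 h. cDNA PCR products were 6-FAM labelled by primer extension, cut with HpaI for 2 h at 37 C, and resolved by CE.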

[6] = ATG_GAL4_TRANS: Attagene TRANS-FACTORIAL HepG2 Assay for GAL4 (Internal Marker) (AID 2282976); conditions: HepG2 Attagene TRANS GAL4 internal marker reporter
Procedure, shortened: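 In transfected human HepG2 liver cells dosed 24 h, GAL4 reporter mRNA serves as a baseline marker. Detection by RT-PCR with fluorescent capillary electrophoresis, activity fitted upward relative to DMSO.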

[7] = biological target: Glucocorticoid receptor (Homo sapiens) (UniProt P04150); test: ATG_GR_TRANS: Attagene TRANS-FACTORIAL HepG2 Assay for human Glucocorticoid Receptor (GR) (AID 2282978); conditions: HepG2 Attagene TRANS GR reporter, mRNA transcription;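 note: activators score as hits since higher reporter transcript over DMSO is fitted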
Chain of Glucocorticoid receptor (Homo sapiens) (P04150 whole entry, looked up, the tested form may be a part): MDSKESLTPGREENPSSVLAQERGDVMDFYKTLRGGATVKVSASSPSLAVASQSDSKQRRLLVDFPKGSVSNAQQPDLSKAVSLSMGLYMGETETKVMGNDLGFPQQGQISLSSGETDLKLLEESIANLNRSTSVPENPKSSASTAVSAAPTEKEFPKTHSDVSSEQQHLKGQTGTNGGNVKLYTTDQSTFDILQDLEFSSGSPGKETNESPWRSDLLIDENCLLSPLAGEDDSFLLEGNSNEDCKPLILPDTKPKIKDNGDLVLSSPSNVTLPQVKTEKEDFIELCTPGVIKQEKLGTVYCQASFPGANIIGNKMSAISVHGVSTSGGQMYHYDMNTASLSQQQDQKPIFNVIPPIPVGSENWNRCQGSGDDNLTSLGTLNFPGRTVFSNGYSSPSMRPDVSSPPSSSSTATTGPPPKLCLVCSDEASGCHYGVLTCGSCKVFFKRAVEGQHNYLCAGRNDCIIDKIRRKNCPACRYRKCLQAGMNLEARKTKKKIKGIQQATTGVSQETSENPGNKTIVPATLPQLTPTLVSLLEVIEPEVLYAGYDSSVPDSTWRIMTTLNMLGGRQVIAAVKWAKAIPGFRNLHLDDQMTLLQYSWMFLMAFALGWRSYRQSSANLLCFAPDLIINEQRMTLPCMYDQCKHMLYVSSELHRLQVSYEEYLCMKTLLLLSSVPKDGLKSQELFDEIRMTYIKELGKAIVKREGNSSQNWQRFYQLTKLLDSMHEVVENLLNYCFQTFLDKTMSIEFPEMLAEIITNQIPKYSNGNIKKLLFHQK
Procedure, shortened: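 Measurement of GAL4-UAS-driven reporter mRNA in human HepG2 liver cells 24 h post-dosing, using RT-PCR with fluorescent labelling and capillary electrophoresis; the transfected constructs report exogenous NR-GAL4 chimera activity, fitted upward against DMSO.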

[8] = biological target: Bile acid receptor (Homo sapiens) (UniProt Q96RI1); test: ATG_FXR_TRANS: Attagene TRANS-FACTORIAL HepG2 Assay for Farnesoid X Receptor (FXR) (AID 2282979); conditions: HepG2 Attagene TRANS FXR-GAL4 reporter transcription;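 note: hits raise reporter mRNA above DMSO so AC50 marks FXR activation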
Chain of Bile acid receptor (Homo sapiens) (Q96RI1 whole entry, looked up, the tested form may be a part): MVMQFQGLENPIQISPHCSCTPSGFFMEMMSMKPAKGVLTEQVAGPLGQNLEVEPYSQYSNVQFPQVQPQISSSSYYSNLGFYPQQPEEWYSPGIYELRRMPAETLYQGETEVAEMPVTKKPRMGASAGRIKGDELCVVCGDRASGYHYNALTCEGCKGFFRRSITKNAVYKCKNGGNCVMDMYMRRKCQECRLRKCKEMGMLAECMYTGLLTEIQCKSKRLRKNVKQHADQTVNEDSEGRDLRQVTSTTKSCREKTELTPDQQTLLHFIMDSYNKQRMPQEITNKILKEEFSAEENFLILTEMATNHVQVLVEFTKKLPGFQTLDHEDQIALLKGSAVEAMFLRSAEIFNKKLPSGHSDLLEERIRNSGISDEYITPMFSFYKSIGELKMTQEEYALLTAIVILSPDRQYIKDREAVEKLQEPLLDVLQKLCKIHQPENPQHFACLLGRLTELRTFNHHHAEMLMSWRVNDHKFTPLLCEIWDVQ
Procedure, shortened: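 Reporter transcripts from transfected HepG2 cells were measured 24 h after dosing, using RT-PCR with capillary electrophoresis of 6-FAM-labelled fragments. The read-out reflects activity of exogenous FXR-Gal4 chimera on GAL4-UAS units, with induction relative to DMSO.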

[9] = biological target: Oxysterols receptor LXR-beta (Homo sapiens) (UniProt P55055); test: ATG_LXRb_TRANS: Attagene TRANS-FACTORIAL HepG2 Assay for human Liver X Receptor beta (LXRb) (AID 2282981); conditions: HepG2 Attagene TRANS GAL4-LXRb reporter, mRNA
Chain of Oxysterols receptor LXR-beta (Homo sapiens) (P55055 whole entry, looked up, the tested form may be a part): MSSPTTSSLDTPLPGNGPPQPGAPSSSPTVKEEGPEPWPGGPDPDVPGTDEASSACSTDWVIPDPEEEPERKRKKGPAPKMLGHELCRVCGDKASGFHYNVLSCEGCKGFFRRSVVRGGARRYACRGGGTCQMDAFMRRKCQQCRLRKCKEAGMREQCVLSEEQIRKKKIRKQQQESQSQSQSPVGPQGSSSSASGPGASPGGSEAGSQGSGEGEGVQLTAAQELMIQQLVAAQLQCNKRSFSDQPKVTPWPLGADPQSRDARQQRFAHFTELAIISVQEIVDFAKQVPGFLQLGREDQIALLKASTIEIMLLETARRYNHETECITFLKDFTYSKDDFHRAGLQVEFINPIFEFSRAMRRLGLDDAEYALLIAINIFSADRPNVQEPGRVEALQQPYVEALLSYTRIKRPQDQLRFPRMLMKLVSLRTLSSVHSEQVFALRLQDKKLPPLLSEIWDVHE
Procedure, shortened: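 Liver-derived HepG2 cells transfected with Gal4-responsive reporters were dosed for 24 h. Activation was scored as rise in reporter mRNA, by RT-PCR and capillary electrophoresis, above DMSO baseline.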

[10] = biological target: Hepatocyte nuclear factor 4-alpha (Homo sapiens) (UniProt P41235); test: ATG_HNF4a_TRANS: Attagene TRANS-FACTORIAL HepG2 Assay for human Hepatocyte Nuclear Factor 4 alpha (HNF4a) (AID 2282982); conditions: HepG2 HNF4a transactivation reporter, mRNA readout
Chain of Hepatocyte nuclear factor 4-alpha (Homo sapiens) (P41235 whole entry, looked up, the tested form may be a part): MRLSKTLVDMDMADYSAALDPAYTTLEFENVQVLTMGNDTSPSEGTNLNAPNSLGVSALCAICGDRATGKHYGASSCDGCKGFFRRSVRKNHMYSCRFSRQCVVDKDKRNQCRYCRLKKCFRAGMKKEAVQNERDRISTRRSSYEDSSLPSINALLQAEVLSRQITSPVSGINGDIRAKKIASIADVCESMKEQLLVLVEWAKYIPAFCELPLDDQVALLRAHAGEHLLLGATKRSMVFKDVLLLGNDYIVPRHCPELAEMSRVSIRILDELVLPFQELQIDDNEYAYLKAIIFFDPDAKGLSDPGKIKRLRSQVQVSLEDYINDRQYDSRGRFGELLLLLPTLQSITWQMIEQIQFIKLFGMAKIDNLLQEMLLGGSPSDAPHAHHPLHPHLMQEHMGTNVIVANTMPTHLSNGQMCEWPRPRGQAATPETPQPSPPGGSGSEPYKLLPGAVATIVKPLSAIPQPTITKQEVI
Procedure, shortened: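 Using HepG2 liver cells transfected with GAL4-UAS reporter units, chemical-induced mRNA increases were assessed after 24 hours. Fluorescent RT-PCR fragments were separated by capillary electrophoresis and compared with DMSO negative controls.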

[11] = ATG_M_32_TRANS: Attagene TRANS-FACTORIAL HepG2 Assay for M32 Transcription Factor (Internal Marker) (AID 2282984); conditions: HepG2 Attagene TRANS M32 internal marker reporter
Procedure, shortened: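 Fluorescence-detected mRNA induction, HepG2 liver cells, 24 h after dosing. Multiple GAL4-UAS reporter units introduced by transient transfection; background-control endpoint analysed for gain of signal against DMSO.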

[12] = biological target: Nuclear receptor subfamily 4 group A member 2 (Homo sapiens) (UniProt P43354); test: ATG_NURR1_TRANS: Attagene TRANS-FACTORIAL HepG2 Assay for human Nuclear Receptor Related Protein 1 (NURR1) (AID 2282985); conditions: HepG2 Attagene TRANS reporter, mRNA readout
Chain of Nuclear receptor subfamily 4 group A member 2 (Homo sapiens) (P43354 whole entry, looked up, the tested form may be a part): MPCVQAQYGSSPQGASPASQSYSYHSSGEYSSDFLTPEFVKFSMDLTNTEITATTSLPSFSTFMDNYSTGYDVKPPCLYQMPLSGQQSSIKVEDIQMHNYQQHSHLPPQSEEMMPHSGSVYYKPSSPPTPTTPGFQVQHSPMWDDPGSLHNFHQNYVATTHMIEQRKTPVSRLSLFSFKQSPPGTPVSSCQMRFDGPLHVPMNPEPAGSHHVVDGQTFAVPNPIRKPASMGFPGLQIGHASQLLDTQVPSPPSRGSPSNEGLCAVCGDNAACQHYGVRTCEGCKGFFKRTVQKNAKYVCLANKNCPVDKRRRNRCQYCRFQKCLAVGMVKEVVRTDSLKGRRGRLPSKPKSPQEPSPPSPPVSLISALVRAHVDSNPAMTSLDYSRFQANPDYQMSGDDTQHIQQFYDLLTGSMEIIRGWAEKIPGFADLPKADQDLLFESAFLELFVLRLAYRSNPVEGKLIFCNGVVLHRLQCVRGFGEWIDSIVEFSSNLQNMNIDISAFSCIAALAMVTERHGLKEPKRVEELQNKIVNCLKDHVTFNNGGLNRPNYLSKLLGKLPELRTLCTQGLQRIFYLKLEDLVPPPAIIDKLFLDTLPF
Procedure, shortened: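 Chimeric NR-Gal4 proteins were expressed in human HepG2 cells bearing GAL4-UAS reporter units, and induced reporter mRNA was quantified 24 h post-dosing by RT-PCR and capillary electrophoresis.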

[13] = biological target: Transcriptional activator Myb (Homo sapiens) (UniProt P10242); test: ATG_Myb_CIS: Attagene CIS-FACTORIAL HepG2 Assay for human Myeloblastosis (Myb) Proto-Oncogene Transcription Factor (AID 2282986; active = hit-call score of the fitted dose curve at least 0.9, where 1 is the maximum; inactive = score below 0.9); conditions: HepG2 Attagene CIS-FACTORIAL Myb reporter transcription; actives raise or lower the signal
Chain of Transcriptional activator Myb (Homo sapiens) (P10242 whole entry, looked up): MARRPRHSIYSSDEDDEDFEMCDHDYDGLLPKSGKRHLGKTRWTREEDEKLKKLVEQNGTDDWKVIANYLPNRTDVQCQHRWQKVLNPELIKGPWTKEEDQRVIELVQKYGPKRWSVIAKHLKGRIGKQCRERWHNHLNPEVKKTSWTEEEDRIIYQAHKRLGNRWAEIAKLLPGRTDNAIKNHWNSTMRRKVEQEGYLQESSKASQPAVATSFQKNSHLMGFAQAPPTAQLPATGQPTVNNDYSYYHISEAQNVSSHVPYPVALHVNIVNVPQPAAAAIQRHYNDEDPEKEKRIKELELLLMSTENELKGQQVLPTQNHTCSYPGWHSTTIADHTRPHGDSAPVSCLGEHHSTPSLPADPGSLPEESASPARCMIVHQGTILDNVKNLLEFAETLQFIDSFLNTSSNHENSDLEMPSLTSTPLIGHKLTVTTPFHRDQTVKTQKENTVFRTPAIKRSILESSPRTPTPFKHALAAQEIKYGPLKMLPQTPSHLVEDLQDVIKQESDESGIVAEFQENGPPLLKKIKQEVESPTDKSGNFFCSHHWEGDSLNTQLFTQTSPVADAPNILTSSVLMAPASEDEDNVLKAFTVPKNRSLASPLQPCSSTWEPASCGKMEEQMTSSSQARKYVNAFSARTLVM
Procedure, shortened: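 Fluorescence signals from capillary electrophoresis of RT-PCR-amplified reporter cDNA give the read-out. Cells: HepG2 transfected with multiple cis-regulated reporter units. Exposure lasts 24 hours; DMSO defines baseline for gain or loss of signal.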

[14] = biological target: Nuclear respiratory factor 1 (Homo sapiens) (UniProt Q16656); test: ATG_NRF1_CIS: Attagene CIS-FACTORIAL HepG2 Assay for human Nuclear Respiratory Factor 1 (NRF1) Orphan Gene (AID 2282987; active = hit-call score of the fitted dose curve at least 0.9, where 1 is the maximum; inactive = score below 0.9); conditions: HepG2 NRF1 cis-element reporter, Attagene multiplex; actives raise or lower the signal
Procedure, shortened: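 Transcriptional reporter readout, one component of a 52-endpoint multiplexed HepG2 panel. Exposure 24 h; mRNA detected via RT-PCR and fluorescent capillary electrophoresis; fitting in both directions against DMSO.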

[15] = ATG_M_06_TRANS: Attagene TRANS-FACTORIAL HepG2 Assay for M06 Transcription Factor (Internal Marker) (AID 2282983); conditions: HepG2 Attagene TRANS M06 internal marker reporter;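 note: reporter transcript level by RT-PCR then capillary electrophoresis fluorescence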
Procedure, shortened: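 Background-control reporter readout: after 24 h chemical exposure of transiently transfected HepG2 (GAL4-UAS reporter units), mRNA quantified by RT-PCR with fluorescent labeling and capillary electrophoresis. Gain-of-signal fitting against DMSO baseline.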

[16] = biological target: Steroid hormone receptor ERR1 (Homo sapiens) (UniProt P11474); test: ATG_ERRa_TRANS: Attagene TRANS-FACTORIAL HepG2 Assay for human Estrogen-Related Receptor alpha (ERRa) (AID 2282971); conditions: HepG2 Attagene TRANS reporter, ERRa transactivation
Procedure, shortened: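 Reporter transcripts from ERRa-Gal4 chimera activity measured in transiently transfected human HepG2 cells 24 hours after dosing, using RT-PCR with 6-FAM primer extension, HpaI digestion and capillary electrophoresis; DMSO is baseline.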

[17] = biological target: Estrogen-related receptor gamma (Homo sapiens) (UniProt P62508); test: ATG_ERRg_TRANS: Attagene TRANS-FACTORIAL HepG2 Assay for human Estrogen-Related Receptor gamma (ERRg) (AID 2282977); conditions: HepG2 Attagene TRANS reporter, ERRg transactivation;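 note: hits increase reporter signal over DMSO so potencies reflect activators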
Chain of Estrogen-related receptor gamma (Homo sapiens) (P62508 whole entry, looked up, the tested form may be a part): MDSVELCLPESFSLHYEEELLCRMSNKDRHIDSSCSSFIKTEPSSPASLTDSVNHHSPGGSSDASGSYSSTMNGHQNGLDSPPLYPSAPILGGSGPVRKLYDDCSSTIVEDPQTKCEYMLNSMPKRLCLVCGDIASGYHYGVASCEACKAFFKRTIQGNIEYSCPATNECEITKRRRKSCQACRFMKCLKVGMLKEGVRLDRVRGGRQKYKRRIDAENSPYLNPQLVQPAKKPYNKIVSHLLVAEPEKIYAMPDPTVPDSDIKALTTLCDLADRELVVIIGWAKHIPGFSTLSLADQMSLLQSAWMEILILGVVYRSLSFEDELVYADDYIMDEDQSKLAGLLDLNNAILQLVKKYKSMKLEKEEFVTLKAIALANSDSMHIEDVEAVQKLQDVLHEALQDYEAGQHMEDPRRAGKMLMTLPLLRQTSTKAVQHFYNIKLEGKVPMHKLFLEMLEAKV
Procedure, shortened: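 Readout: fluorescent reporter-mRNA fragments resolved by capillary electrophoresis after RT-PCR and HpaI cut. Cells: transiently transfected HepG2 carrying GAL4-UAS reporters driven by exogenous NR-Gal4 chimeras, dosed 24 h. Activity fitted upward relative to DMSO baseline.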

[18] = biological target: Oxysterols receptor LXR-alpha (Homo sapiens) (UniProt Q13133); test: ATG_LXRa_TRANS: Attagene TRANS-FACTORIAL HepG2 Assay for human Liver X Receptor alpha (LXRa) (AID 2282980); conditions: HepG2 Attagene TRANS reporter, LXRa transactivation
Chain of Oxysterols receptor LXR-alpha (Homo sapiens) (Q13133 whole entry, looked up, the tested form may be a part): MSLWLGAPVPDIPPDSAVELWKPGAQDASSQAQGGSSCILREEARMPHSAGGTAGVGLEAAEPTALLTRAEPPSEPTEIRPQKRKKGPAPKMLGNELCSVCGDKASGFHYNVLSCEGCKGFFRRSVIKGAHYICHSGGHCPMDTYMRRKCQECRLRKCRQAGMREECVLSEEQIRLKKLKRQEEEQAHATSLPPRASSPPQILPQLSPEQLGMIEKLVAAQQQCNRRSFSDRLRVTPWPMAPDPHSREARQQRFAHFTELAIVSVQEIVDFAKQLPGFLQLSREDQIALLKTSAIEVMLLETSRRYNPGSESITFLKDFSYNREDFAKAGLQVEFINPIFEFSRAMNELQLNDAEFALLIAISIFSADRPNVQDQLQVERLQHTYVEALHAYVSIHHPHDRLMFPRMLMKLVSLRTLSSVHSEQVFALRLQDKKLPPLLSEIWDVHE
Procedure, shortened: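 Chemical-induced reporter mRNA measured by RT-PCR with fluorescent labelling and capillary electrophoresis after 24 h dosing of transiently transfected HepG2 cells expressing exogenous NR-Gal4 chimeras; increases scored against DMSO baseline.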

CCCCCCCCO[C@@H]1O[C@H](CO)[C@@H](O)[C@H](O)[C@H]1O
outcome [1]: inactive
outcome [2]: inactive
outcome [3]: inactive
outcome [4]: inactive
outcome [5]: inactive
outcome [6]: inactive
outcome [7]: inactive
outcome [8]: inactive
outcome [9]: inactive
outcome [10]: inactive
outcome [11]: inactive
outcome [12]: inactive
outcome [13]: inactive
outcome [14]: inactive

COCc1c(C(C)C)nc(C(C)C)c(/C=C/[C@@H](O)C[C@@H](O)CC(=O)O)c1-c1ccc(F)cc1
outcome [1]: inactive
outcome [2]: inactive
AC50 [3]: 2.34 µM (active)
outcome [4]: inactive
outcome [5]: inactive
outcome [6]: inactive
outcome [7]: inactive
outcome [15]: inactive
outcome [12]: inactive
outcome [13]: inactive
outcome [14]: inactive

CCCCCCCCCCCCCCCC[N+](C)(C)CC
outcome [1]: inactive
outcome [2]: inactive
AC50 [3]: 9.07 µM (active)
outcome [16]: inactive
outcome [4]: inactive
AC50 [17]: 9.59 µM (active)
outcome [8]: inactive
outcome [9]: inactive
outcome [15]: inactive
outcome [11]: inactive
AC50 [14]: 9.68 µM (active)

c1c[nH]cn1
outcome [1]: inactive
outcome [2]: inactive
outcome [3]: inactive
outcome [4]: inactive
outcome [5]: inactive
outcome [6]: inactive
outcome [10]: inactive
outcome [13]: inactive
outcome [14]: inactive

CC(C)(Oc1ccc(C2CC2(Cl)Cl)cc1)C(=O)O (configuration not stated)
outcome [1]: inactive
outcome [2]: inactive
outcome [3]: inactive
outcome [4]: inactive
outcome [5]: inactive
outcome [6]: inactive
outcome [7]: inactive
outcome [18]: inactive
outcome [15]: inactive
outcome [11]: inactive
outcome [14]: inactive

NC(=O)NNC(N)=O
outcome [1]: inactive
outcome [2]: inactive
outcome [3]: inactive
outcome [4]: inactive
outcome [5]: inactive
outcome [17]: inactive
outcome [7]: inactive
outcome [11]: inactive
outcome [12]: inactive
outcome [13]: inactive
outcome [14]: inactive

CCC(C)C=O (configuration not stated)
outcome [1]: inactive
outcome [2]: inactive
outcome [3]: inactive
outcome [4]: inactive
outcome [5]: inactive
outcome [18]: inactive
outcome [13]: inactive
outcome [14]: inactive

CC1(C)[C@H]2CC[C@]1(C)C(=O)C2
outcome [1]: inactive
outcome [2]: inactive
outcome [3]: inactive
outcome [16]: inactive
outcome [4]: inactive
outcome [6]: inactive
outcome [17]: inactive
outcome [18]: inactive
outcome [15]: inactive
outcome [11]: inactive

Cc1ccc(N)c([N+](=O)[O-])c1
outcome [1]: inactive
outcome [2]: inactive
outcome [3]: inactive
outcome [4]: inactive
outcome [5]: inactive
outcome [7]: inactive
outcome [13]: inactive

CC1=NC(C)OC1C (configuration not stated)
outcome [1]: inactive
outcome [2]: inactive
AC50 [3]: 9.63 µM (active)
outcome [4]: inactive
outcome [5]: inactive
outcome [6]: inactive
outcome [7]: inactive
outcome [9]: inactive
outcome [10]: inactive
outcome [11]: inactive
outcome [12]: inactive
outcome [13]: inactive
outcome [14]: inactive

O=C(c1ccccc1)c1ccc(O)c(O)c1O
outcome [1]: inactive
outcome [2]: inactive
outcome [3]: inactive
outcome [16]: inactive
outcome [4]: inactive
outcome [6]: inactive
outcome [17]: inactive
outcome [7]: inactive
outcome [9]: inactive
outcome [15]: inactive
outcome [11]: inactive
outcome [13]: inactive

CC1=NN(c2cc(S(=O)(=O)O)ccc2Cl)C(=O)C1N=Nc1ccccc1 (configuration not stated)
outcome [1]: inactive
outcome [2]: inactive
outcome [3]: inactive
outcome [4]: inactive
outcome [5]: inactive
outcome [6]: inactive
outcome [7]: inactive
outcome [8]: inactive
outcome [18]: inactive
outcome [9]: inactive
outcome [10]: inactive
outcome [15]: inactive
outcome [11]: inactive
outcome [13]: inactive
outcome [14]: inactive
